Experimental data published in article PMC5540273 (PLoS ONE, 2017).

Test system: NEK5
Settings: concentration: 1 μM, replicates: in singlicate; n = 1
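Further: KINOMEscan kinase panel screen.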

Row | SMILES | %Inh [%]
1 | Cc1cccc(-c2nc(-c3ccc(S(C)(=O)=O)cc3)sc2-c2ccncc2)c1 | 3
2 | Nc1nc(-c2ccc3c(N)n[nH]c3c2)cc(N2CCCC2)n1 [GSK2227430] | 0
3 | NCC(NC(=O)c1cc(-c2cn[nH]c2)c(-c2ccnc3[nH]ccc23)s1)c1ccccc1.O=C(O)C(F)(F)F.O=C(O)C(F)(F)F (centres unmarked) [GSK1325775] | 57
4 | Cc1c(Cn2c(C)nn3c(=O)cc(N4CCOC(C)C4)nc23)cccc1C(F)(F)F (centres unmarked) [GSK2344444] | 0
5 | O=C(Nc1cccc(-c2nn3ncccc3c2-c2ccnc(Nc3cccc(C(F)(F)F)c3)n2)c1)c1c(F)cccc1F [GSK299495] | 13
6 | N#Cc1c(N2CCOCC2)sc(-c2ccn[nH]2)c1-c1ccc(Cl)cc1 | 0
7 | CCc1nc(-c2cccc(C)c2)c(-c2ccnc(NCc3ccccc3)c2)s1 | 0
8 | Nc1nccc(-c2c(-c3ccc(F)cc3)ncn2C2CCN(CC(F)(F)F)CC2)n1 [SB-236560] | 16
9 | CC(=O)Nc1ccc(COc2ccc(Nc3ccnc4cc(-c5ccccn5)ccc34)cc2)cc1.Cl [GW440148] | 10
10 | O=C(NCCCN1CCOCC1)c1cccc(Nc2nccc(Nc3ccc(Oc4ccccc4)cc3)n2)c1 [GW663929] | 24
11 | COc1cc2c(cc1OCCN1CCN(C)CC1)ncc1c3ccc(C#N)cc3[nH]c21 | 0
12 | COc1ccc(Nc2ncc(C#N)c(Nc3ccccc3C(N)=O)n2)cc1N1CCN(C)CC1.Cl [GSK1558669] | 100
13 | Cn1ccc2ncnc(Oc3ccc(NC(=O)Nc4ccncc4)c(Cl)c3)c21 | 3
14 | COc1cc2c(cc1OC[C@@H](O)CO)ncc1c3ccc(C#N)cc3[nH]c21 | 0
15 | Cc1cn2c(=O)cc(N3CCOCC3)nc2n1Cc1cccc(Cl)c1Cl [GSK2334006] | 14
16 | Cn1cc(-c2ccc3c(c2)CCN3C(=O)Cc2ccccc2Cl)c2c(N)ncnc21 [GSK2608885] | 7
17 | NS(=O)(=O)c1cccc(-c2ccc3nccc(-c4cccc(S(N)(=O)=O)c4)c3c2)c1 [GW867253] | 7
18 | Cl.Oc1cccc(Nc2ccnc3cc(-c4ccncc4)ccc23)c1 [GW494601] | 0

Row | SMILES | %Inh [%]
19 | [2H]C([2H])(c1cccc(C(F)(F)F)c1C)n1ccn2c(=O)nc(N3CCOCC3)cc12 [GSK2336394] | 4
20 | Cl.Nc1ncnc2occ(-c3ccc(NC(=O)Nc4cc(C(F)(F)F)ccc4F)cc3)c12 [SB-707548] | 30
21 | O=C1NC(=O)C(N2CCc3ccccc32)=C1c1cccc(Cl)c1 [SB-408010] | 0
22 | C[C@@H](Oc1cc(-n2cnc3ccc(NC(=O)NC(C)(C)C)cc32)sc1C(N)=O)c1ccccc1Cl [GSK346294] | 26
23 | O=c1cc(N2CCOCC2)nc2n(Cc3cccc(Cl)c3Cl)c(C3CC3)nn12 [GSK2358994] | 0
24 | CSc1ccc(-c2cc3ncnc(SCC(=O)O)c3s2)cc1 | 0
25 | c1ccc(-c2n[nH]cc2-c2ccnc3ccccc23)nc1 [GW271431] | 22
26 | O=C(NCCNc1ccnc(Nc2ccc(F)cc2)n1)c1cc2ccccc2s1 [GSK1379874] | 0
27 | Fc1ccc(-c2ncn(CCCN3CCOCC3)c2-c2cccnc2)cc1 [SB-211743] | 0
28 | Cc1ccc(NC(=O)c2ccnc(N3CCN(C)CC3)c2)cc1-c1ccc(C(=O)NCC2CC2)cc1 [GW775604] | 0
29 | CN1c2ccc(CNc3ccc(F)cc3)cc2-c2c(cnn2C)S1(=O)=O | 0
30 | CNc1ncnc2[nH]ncc12 [SKF-18355] | 0
31 | COCCNC(=O)c1ccc(-c2cc(C(=O)NC3CC3)cc(F)c2C)cc1 [GW868318] | 8
32 | CCc1ccnc(/C=C/c2n[nH]c3cc(Sc4ccccc4C(=O)NC)ccc23)c1 | 0
33 | CC(C)Oc1ccc2c(-c3ccnc(Nc4ccc(N5CCN(C)CC5)cc4)n3)cnn2n1 [GW696155] | 100
34 | c1ccc(-c2cc(-c3c[nH]nc3-c3ccccn3)ccn2)cc1 [GW576604] | 0
35 | Fc1ccc(-c2ncn(CCCN3CCOCC3)c2-c2ccccn2)cc1 [SB-211742] | 16

Test system: NEK6
Settings: concentration: 1 μM, replicates: in singlicate; n = 1

Row | SMILES | %Inh [%]
36 | Cc1cccc(-c2nc(-c3ccc(S(C)(=O)=O)cc3)sc2-c2ccncc2)c1 | 14
37 | Nc1nc(-c2ccc3c(N)n[nH]c3c2)cc(N2CCCC2)n1 [GSK2227430] | 0
38 | NCC(NC(=O)c1cc(-c2cn[nH]c2)c(-c2ccnc3[nH]ccc23)s1)c1ccccc1.O=C(O)C(F)(F)F.O=C(O)C(F)(F)F (centres unmarked) [GSK1325775] | 0
39 | Cc1c(Cn2c(C)nn3c(=O)cc(N4CCOC(C)C4)nc23)cccc1C(F)(F)F (centres unmarked) [GSK2344444] | 0
40 | O=C(Nc1cccc(-c2nn3ncccc3c2-c2ccnc(Nc3cccc(C(F)(F)F)c3)n2)c1)c1c(F)cccc1F [GSK299495] | 0
41 | N#Cc1c(N2CCOCC2)sc(-c2ccn[nH]2)c1-c1ccc(Cl)cc1 | 17
42 | CCc1nc(-c2cccc(C)c2)c(-c2ccnc(NCc3ccccc3)c2)s1 | 0
43 | Nc1nccc(-c2c(-c3ccc(F)cc3)ncn2C2CCN(CC(F)(F)F)CC2)n1 [SB-236560] | 0
44 | CC(=O)Nc1ccc(COc2ccc(Nc3ccnc4cc(-c5ccccn5)ccc34)cc2)cc1.Cl [GW440148] | 0
45 | O=C(NCCCN1CCOCC1)c1cccc(Nc2nccc(Nc3ccc(Oc4ccccc4)cc3)n2)c1 [GW663929] | 15
46 | COc1cc2c(cc1OCCN1CCN(C)CC1)ncc1c3ccc(C#N)cc3[nH]c21 | 7
47 | COc1ccc(Nc2ncc(C#N)c(Nc3ccccc3C(N)=O)n2)cc1N1CCN(C)CC1.Cl [GSK1558669] | 99.9
48 | Cn1ccc2ncnc(Oc3ccc(NC(=O)Nc4ccncc4)c(Cl)c3)c21 | 0
49 | COc1cc2c(cc1OC[C@@H](O)CO)ncc1c3ccc(C#N)cc3[nH]c21 | 0
50 | Cc1cn2c(=O)cc(N3CCOCC3)nc2n1Cc1cccc(Cl)c1Cl [GSK2334006] | 18
51 | Cn1cc(-c2ccc3c(c2)CCN3C(=O)Cc2ccccc2Cl)c2c(N)ncnc21 [GSK2608885] | 3
52 | NS(=O)(=O)c1cccc(-c2ccc3nccc(-c4cccc(S(N)(=O)=O)c4)c3c2)c1 [GW867253] | 0
53 | Cl.Oc1cccc(Nc2ccnc3cc(-c4ccncc4)ccc23)c1 [GW494601] | 0

Row | SMILES | %Inh [%]
54 | [2H]C([2H])(c1cccc(C(F)(F)F)c1C)n1ccn2c(=O)nc(N3CCOCC3)cc12 [GSK2336394] | 0
55 | Cl.Nc1ncnc2occ(-c3ccc(NC(=O)Nc4cc(C(F)(F)F)ccc4F)cc3)c12 [SB-707548] | 0
56 | O=C1NC(=O)C(N2CCc3ccccc32)=C1c1cccc(Cl)c1 [SB-408010] | 9
57 | C[C@@H](Oc1cc(-n2cnc3ccc(NC(=O)NC(C)(C)C)cc32)sc1C(N)=O)c1ccccc1Cl [GSK346294] | 0
58 | O=c1cc(N2CCOCC2)nc2n(Cc3cccc(Cl)c3Cl)c(C3CC3)nn12 [GSK2358994] | 8
59 | CSc1ccc(-c2cc3ncnc(SCC(=O)O)c3s2)cc1 | 17
60 | c1ccc(-c2n[nH]cc2-c2ccnc3ccccc23)nc1 [GW271431] | 0
61 | Cl.Cl.Cl.Fc1ccc(-c2ncn(C3CCNCC3)c2-c2ccnc(Nc3ccccc3)n2)cc1 [SB-238039] | 0
62 | O=C(NCCNc1ccnc(Nc2ccc(F)cc2)n1)c1cc2ccccc2s1 [GSK1379874] | 0
63 | Fc1ccc(-c2ncn(CCCN3CCOCC3)c2-c2cccnc2)cc1 [SB-211743] | 0
64 | Cc1ccc(NC(=O)c2ccnc(N3CCN(C)CC3)c2)cc1-c1ccc(C(=O)NCC2CC2)cc1 [GW775604] | 0
65 | CN1c2ccc(CNc3ccc(F)cc3)cc2-c2c(cnn2C)S1(=O)=O | 0
66 | CNc1ncnc2[nH]ncc12 [SKF-18355] | 0
67 | COCCNC(=O)c1ccc(-c2cc(C(=O)NC3CC3)cc(F)c2C)cc1 [GW868318] | 22
68 | CCc1ccnc(/C=C/c2n[nH]c3cc(Sc4ccccc4C(=O)NC)ccc23)c1 | 0
69 | CC(C)Oc1ccc2c(-c3ccnc(Nc4ccc(N5CCN(C)CC5)cc4)n3)cnn2n1 [GW696155] | 99.8
70 | c1ccc(-c2cc(-c3c[nH]nc3-c3ccccn3)ccn2)cc1 [GW576604] | 0
71 | Fc1ccc(-c2ncn(CCCN3CCOCC3)c2-c2ccccn2)cc1 [SB-211742] | 15
